An excerpt weighted towards active compounds, which were near 2.5% of everything screened.
DYRK1A inh: Dyrk1A (rat) kinase inhibition; Q63470; 310,000 compounds, 0.43% hits; inhibition, % at 12.5 µM; ADP-Glo luminescence, NFATc1 peptide; in the data active = inhibition above about 50%
HSF1 inh: HSF1 inhibition; NIH3T3-HGL HSE-luciferase, MG132-induced, luminescence 8 h; stronger effect = lower value; activity change, negative = inhibition, % at 7.5 µM (by protocol); 300,000 compounds, 0.77% hits; AID 2098;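 active = more than half of replicate wells show activity change below -50%, luminescence cut by over half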;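 also: luciferase reports HSF-1 transcriptional activity via heat shock element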
aDG glyco act: alpha-DG glycosylation activation; Pro5-aDG cells, alpha-DG glycosylation AlphaScreen (IIH6); 0% Pro5, 100% B10-LARGE cell signal; activation, % at 10 µM; 360,000 compounds, 0.22% hits;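 active = activation of at least 8% versus controls, or a plate z-score of at least 8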;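 also: Pro5 are CHO cells carrying HIG-tagged alpha-DG that lacks glycosylation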
HSF-1 act: increases HSF-1 driven luciferase reporter signal | NIH3T3-HGL HSF-1 luciferase reporter, MG132, 8 h; 100% = twice DMSO control signal | activation, % at 9 µM | 300,000 compounds, 1.7% hits;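 active = mean replicate activation of at least 50% with a set share of replicates each reaching 50%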
GC-B act: GC-B (human) receptor activation | HEK293-GC-B cells, CNP EC30, cGMP TR-FRET; 0% at EC30 CNP, 100% saturating CNP | activation, % at 10 µM | 370,000 compounds, 0.11% hits | P20594;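 active = activation at 10 µM reaching about 35% in either raw or pattern-adjusted values, limit read from the data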
GC-A act: GC-A (human) enzyme activation | P16066 | activation, % at 10 µM | HEK293 GC-A cells, cGMP TR-FRET, EC30 ANP; 0% at EC30 ANP, 100% saturating ANP | 370,000 compounds, 0.14% hits | AID 1671463; in the data active = activation above about 40%
Of the large screens only hits and unclear results are named; the others gave an inactive call.

COc1ccccc1CN(C)C(=O)c1cc(-c2cccs2)nc2ccccc12	none
O=C(NCc1cccc(CNC(=O)C(=O)NCC2CCCO2)c1)C(=O)NCC1CCCO1 (stereo unspecified)	none (no result: HSF1 inh, HSF-1 act)
O=C(Nc1ccc2c(c1)OCCO2)c1cc2ccccc2o1	HSF-1 act 61
O=C(Nc1nnc(CSCc2ccc(F)cc2)s1)c1cccc([N+](=O)[O-])c1	DYRK1A inh 53
CCc1ccc(NC(=O)c2nc(S(=O)(=O)Cc3ccccc3)ncc2Cl)cc1	HSF1 inh inconclusive
O=C(CS(=O)c1ccc(C(F)(F)F)cc1[N+](=O)[O-])Oc1ccccc1 (stereo unspecified)	HSF-1 act 238
C#CCSc1nnc(-c2cccc3ccccc23)o1	HSF-1 act 69
COc1ccc(NC2CCCN(C(=O)CN3CCOC3=O)C2)cc1OC (stereo unspecified)	none
CC1(C)C(=O)Nc2ccccc2N1C(=O)COC(=O)Cc1ccc(Cl)c(Cl)c1	none (no result: HSF1 inh, HSF-1 act)
COc1ccc(-n2cc([N+](=O)[O-])c(=O)c3ccc(Cl)cc32)cc1	HSF1 inh -66
CCc1ccc(NC(=O)CN(c2ccc(OC)cc2)S(=O)(=O)c2c(C)nn(C)c2C)cc1	none
CCNC(=S)Nc1cccc(S(=O)(=O)NC2=NCCC2)c1	none (no result: DYRK1A inh)
CCN(C(=O)COc1ccccc1[N+](=O)[O-])C1CCS(=O)(=O)C1 (stereo unspecified)	none
Cc1ccc(/C=C/C(=O)N2CC(C)CC(C)C2)o1 (stereo unspecified)	HSF-1 act 51
Cc1cccc(CCNC(=O)COc2cc(=O)n(C)c3ccccc23)c1	none
O=c1sc2ccccc2c(N2CCCC2)c1[N+](=O)[O-]	none
Nn1c(SCC(=O)N2CCOCC2)nnc1C1CC1	HSF-1 act 83
CC(=O)Nc1ccc(Oc2sc(C(=O)c3ccccc3)c(N)c2C#N)cc1	HSF-1 act 87
Cc1ccc(Cl)cc1NC1=C/C(=N\S(=O)(=O)c2cccs2)c2ccccc2C1=O	HSF1 inh -94.3
CCN(CC)S(=O)(=O)c1ccc(C(=O)OCC(=O)N2CCN(C(=O)c3ccco3)CC2)cc1	HSF-1 act 53
NC(=O)c1ccc(-n2nnnc2SCC(=O)Nc2ccc(N3CCOCC3)c(Cl)c2)cc1	none
CCOc1ccc(C(=O)N2CCc3ccccc32)cc1	none
Cn1nnnc1SCc1nc2ccccc2s1	none
Cc1ccc(-c2noc(C3CCCN(C(=O)c4cccc([N+](=O)[O-])c4)C3)n2)o1 (stereo unspecified)	none
CCOC(=O)Cn1nnc(-c2cccc(OC)c2)n1	HSF-1 act 67
CC(C)(C)C(=O)Nc1ccc(-c2cc3cc(Cl)ccc3o2)cc1	HSF1 inh -54
Cc1cccc(C(=O)Nc2ccc3ccccc3c2)c1	HSF-1 act 66
O=C(Nc1nc(OCC(F)(F)F)cnc1/C=C\c1ccccc1)c1ccsc1	none (no result: DYRK1A inh, HSF1 inh, HSF-1 act)
C[C@@H](O)CC#Cc1ccc2oc(=O)c(-n3cc(-c4ccsc4)nn3)cc2c1	none (no result: HSF1 inh, HSF-1 act)
Cc1ccc(OC(=O)c2sc(Cl)nc2C)cc1C	GC-A act 71
COc1ccc(CCNC(=O)Nc2cccc([N+](=O)[O-])c2)cc1OC	HSF-1 act 71
CC(CCc1ccccc1)NC(=O)CSc1nccc(=O)[nH]1 (stereo unspecified)	none (no result: HSF1 inh, HSF-1 act)
COc1cc(NC(=O)CN(C)S(=O)(=O)c2ccc3c(c2)CC(C)N3C(C)=O)cc(OC)c1 (stereo unspecified)	HSF1 inh -84
Cc1cc(=O)n2ccccc2c1C#N	none
CCCCOc1ccc(S(N)(=O)=O)cc1	none
CCN(CCCNC(=O)COc1cc(=O)n(C)c2ccccc12)c1cccc(C)c1	HSF-1 act 162
CC1CCN(S(=O)(=O)c2ccc(F)c(C(=O)O)c2)CC1	none
CCOc1cc(CNCCc2ccc(S(N)(=O)=O)cc2)ccc1OCc1ccccc1	aDG glyco act 5.7
CCOc1ccc(N2Nc3n[nH]c(N)c3N2)cc1	none
COc1ccc(CN2C(=O)C(CC(=O)NCCCN(C)C)CC(C(=O)N(C)C)=C2C)cc1 (stereo unspecified)	none (no result: DYRK1A inh, HSF1 inh, HSF-1 act)
CN(C)CCN1CCN([C@H]2CS(=O)(=O)N[C@@H]2COCc2ccccc2)CC1	none (no result: DYRK1A inh, HSF1 inh, HSF-1 act)
Cc1ccccc1NC(=S)c1nc2ccccc2[nH]1	HSF-1 act 67
O=C1N/C(=C\c2ccc(O)cc2)C(O)=C1C=NCc1ccccc1	HSF-1 act 64
Cc1ccc(C(=O)Nc2ccc(N3CCN(C)CC3)cc2)cc1C	HSF1 inh -51.4
CC(=O)Nc1ccc(-c2nnn(CC(=O)Nc3ccc4c(c3)OCO4)n2)cc1Cl	HSF1 inh -59
CN1CCN(Cc2c(O)ccc3cc(Br)ccc23)CC1	HSF-1 act 134 (no result: DYRK1A inh, aDG glyco act)
Cc1cccc(C)c1NC(=O)C(C1CC1)n1c(=O)c(-c2cc3ccccc3[nH]2)nc2ccccc21 (stereo unspecified)	none (no result: DYRK1A inh, HSF1 inh, HSF-1 act)
CCCN1C(=O)S/C(=C/c2ccc(N3CCOCC3)o2)C1=O	none
N#Cc1c(C(F)(F)F)cc(-c2ccc(Cl)cc2)[nH]c1=O	none
COc1ccc(C(=O)OCC(=O)NCC2CCCO2)c(F)c1 (stereo unspecified)	none (no result: HSF1 inh, HSF-1 act)
Cc1ccccc1CN1C(=O)c2ccccc2Sc2ccc(C(=O)NCCN3CCOCC3)cc21	HSF-1 act 60
Cc1occc1C(=O)O/N=C(\N)c1ccccc1	none (no result: DYRK1A inh)
O=C(Nc1ncc([N+](=O)[O-])s1)c1cccs1	none
O=C(N/N=C/C(Br)=C\c1ccccc1)c1ccc2nc[nH]c2c1	HSF-1 act 125
Cc1cccc(NC(=O)CCN2C(=O)c3cccc([N+](=O)[O-])c3C2=O)c1	none
CN1CCN(C(c2ccc(Cl)cc2)c2cc(Cl)c3cccnc3c2O)CC1 (stereo unspecified)	HSF-1 act 79
COC(C(=O)N/N=C(\C)CC(=O)Nc1ccc(Cl)cc1C)c1ccccc1 (stereo unspecified)	HSF-1 act 122
C(=C/c1ccnc2nc(SC/C=C/c3ccccc3)nn12)/c1ccccc1	HSF-1 act 101
c1ccc(SCc2nc(-c3ccncc3)no2)cc1	HSF-1 act 73 (no result: DYRK1A inh)
NC(=S)N/N=C1\CC(c2ccc3c(c2)OCCCO3)Oc2ccc(F)cc21 (stereo unspecified)	none
CC(C)(C)c1ccc(C(=O)NC(=S)Nc2nc3c(s2)CCCC3)cc1	HSF1 inh -58.9

Screening data as filed in PubChem.
